Assay outcomes from PubChem BioAssay.
CIT2-GFP yeast – modulators of TOR pathway CIT2-GFP in S. cerevisiae | S. cerevisiae CIT2-GFP strain, flow cytometry, 3 h; 100 means same as DMSO wells | GFP response vs DMSO, % at 10 µM | actives 0.065% (n = 320,000);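 active = GFP response relative to DMSO above a set limit, near the screen mean plus 3 SD, cut at about 150% in these data; inconclusive = Fewer than 70 cells measured for a yeast strain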;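 also: ratio of well median GFP fluorescence to mean of DMSO wells on the plate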
LAP4 TOR yeast – alters LAP4-GFP fluorescence in TOR pathway yeast screen; S. cerevisiae LAP4-GFP multiplex, flow cytometry GFP, 3 h; median GFP as percent of DMSO wells; GFP response vs DMSO, % at 10 µM; actives 0.34% (n = 320,000); AID 2023;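 active = GFP response vs DMSO above a set limit, about the screen mean plus 3 SD, cut at about 150% in these data; inconclusive = under 70 cell events counted for the yeast strain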
Pemphigus Ab inh – inhibitors of pemphigus antibody binding to human desmoglein-3. binding (percent of control), % at 10 µM. actives 0.48% (n = 310,000). DSG3-coupled beads, scFv-anti-DSG3-GFP binding, flow cytometry; hits give low values. P32926. AID 588358;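 active = binding more than 3 SD below its plate's average and above zero; inconclusive = below that plate limit but binding exactly zero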;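 also: hits lower antibody fragment binding to DSG3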
Target sequence (P32926 whole entry, looked up, the tested form may be a part): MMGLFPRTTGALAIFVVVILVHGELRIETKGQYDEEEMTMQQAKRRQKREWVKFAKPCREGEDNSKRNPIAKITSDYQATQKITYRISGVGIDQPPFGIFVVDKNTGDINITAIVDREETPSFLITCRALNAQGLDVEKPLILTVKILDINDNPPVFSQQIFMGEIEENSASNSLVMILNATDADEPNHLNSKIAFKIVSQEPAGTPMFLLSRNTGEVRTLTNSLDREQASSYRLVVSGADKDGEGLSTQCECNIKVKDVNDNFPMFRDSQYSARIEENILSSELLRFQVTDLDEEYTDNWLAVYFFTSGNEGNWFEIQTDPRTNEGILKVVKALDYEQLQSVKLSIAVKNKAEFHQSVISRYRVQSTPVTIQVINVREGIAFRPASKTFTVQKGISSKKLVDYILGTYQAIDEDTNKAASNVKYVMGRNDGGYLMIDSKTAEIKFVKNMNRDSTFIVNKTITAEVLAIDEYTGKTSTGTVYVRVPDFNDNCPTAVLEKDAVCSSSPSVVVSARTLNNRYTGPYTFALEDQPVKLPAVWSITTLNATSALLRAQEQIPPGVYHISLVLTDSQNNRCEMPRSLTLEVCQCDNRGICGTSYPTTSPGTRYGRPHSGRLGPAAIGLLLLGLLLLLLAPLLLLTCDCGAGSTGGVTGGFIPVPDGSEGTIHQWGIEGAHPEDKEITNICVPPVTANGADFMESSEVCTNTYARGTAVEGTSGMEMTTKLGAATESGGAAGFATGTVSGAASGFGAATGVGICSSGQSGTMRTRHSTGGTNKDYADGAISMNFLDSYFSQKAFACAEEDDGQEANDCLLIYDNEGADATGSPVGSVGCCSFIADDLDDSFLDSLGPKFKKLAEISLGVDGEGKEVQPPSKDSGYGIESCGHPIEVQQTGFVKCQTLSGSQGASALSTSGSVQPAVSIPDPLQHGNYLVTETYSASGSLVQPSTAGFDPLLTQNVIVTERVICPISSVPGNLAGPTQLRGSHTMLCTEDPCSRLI
AGP1-GFP MLPCN – yeast TOR pathway AGP1-GFP modulation; GFP response vs DMSO, % at 10 µM; AID 2066; S. cerevisiae AGP1-GFP multiplex flow cytometry, 3 h; GFP as percent of DMSO wells; actives 0.02% (n = 320,000);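 active = GFP response relative to DMSO above a set limit, near screen average plus 3 SD, cut at about 150% in these data; inconclusive = fewer than 70 cells counted for the yeast strain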;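 also: median GFP channel fluorescence of the gated AGP1 strain per well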
RPL19A-GFP yeast – modulators of TOR pathway RPL19A-GFP in S. cerevisiae. S. cerevisiae RPL19A-GFP strain, flow cytometry, 3 h; hits give low values. percent response vs DMSO, % at 10 µM. actives 0.3% (n = 330,000). AID 2025;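 active = percent response vs DMSO below 50%; inconclusive = fewer than 70 events counted for the yeast strain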;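 also: median channel GFP fluorescence of the barcoded RPL19A-GFP strain; ratio of sample median GFP to plate DMSO average so 100% = DMSO; lower means less RPL19A-GFP as with rapamycin TOR inhibition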
MEP2 TOR yeast – modulators of TOR pathway MEP2-GFP in S. cerevisiae; S. cerevisiae MEP2-GFP strain, flow cytometry GFP, 3 h; 100% = DMSO control level; GFP response vs DMSO, % at 10 µM; actives 0.51% (n = 330,000); AID 2016;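 active = GFP response versus DMSO above a set limit, roughly screen mean plus 3 SD, cut at about 180% in these data; inconclusive = fewer than 70 cells counted for a yeast strain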;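 also: median GFP fluorescence of the barcode-gated MEP2-GFP cells per well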
Numbers without * were called inactive; ? = inconclusive; . = not tested or not shown; + = active, no number; [ ] = remark or other dose. Only some compounds are listed: those with a hit (about 1.2% of all), similar ones and a draw of the others.

SMILES | CIT2-GFP yeast | LAP4 TOR yeast | Pemphigus Ab inh | AGP1-GFP MLPCN | RPL19A-GFP yeast | MEP2 TOR yeast
CN(C(=O)COC(=O)C12CC3CC(CC(Cl)(C3)C1)C2)c1ccccc1 | 95.5 | 100.2 | 99.3 | 111.9 | 101.5 | 122.7
CC(=O)Nc1cccc(C(=O)OCC(=O)N2CCN(C(=O)COC(=O)c3cccc(NC(C)=O)c3)CC2)c1 | . | . | 102.2 | . | . | .
CC1CC(O)(CC(O)(c2ccccc2)c2ccccc2)C(C)CN1C (configuration not stated) | ? | 74.8 | 95.2 | ? | 65.4 | 251.3*[may fluoresce violet]
COc1ccc(S(=O)(=O)Nc2cc(S(=O)(=O)c3ccccc3)c(O)cc2C)cc1 | 117.7 | 105.1 | . | 107.5 | 102.9 | 104.0
O=C(COc1ccccc1)N(Cc1cccc(F)c1)C1CCS(=O)(=O)C1 (configuration not stated) | ? | 85.6 | 126.0 | 15.6 | 44.5*[may fluoresce violet] | 138.7
Clc1ccc(-c2nc(NCCCN3CCOCC3)c3ccccc3n2)cc1 | 91.8 | 95.6 | 99.1 | 96.7 | 94.0 | 92.9
O=C(NCCc1ccccc1)C(c1ccccc1F)N(C(=O)c1csnn1)C1CC1 (configuration not stated) | ? | 61.9 | 108.3 | ? | 38.5*[may fluoresce violet] | 216.6*[may fluoresce violet]
C/C(CC(=O)NC12CC3CC(CC(C3)C1)C2)=N\NC(=O)c1ccc(C)cc1 | 82.1 | 123.3 | 110.8 | 103.3 | 94.5 | 105.1
O=C1C=CC(=O)N1CCCCCCCCCCN1C(=O)C=CC1=O | . | . | 91.8 | . | . | .
O=C(Nc1cccc(-c2cn3c(n2)SCC3)c1)c1ccc2c(c1)OCO2 | 88.1 | 98.2 | 86.2 | 94.9 | 91.6 | 93.5
O=S(=O)(O)c1ccc(O)c2cc(Nc3ccccc3)ccc12 | . | . | 37.9* | . | . | .
COCCNC(=O)Nc1ccc2c(c1)N(C)C(=O)c1ccccc1S2 | 102.2 | 101.1 | 103.4 | 98.1 | 94.7 | 107.0
O=C1c2ccccc2-c2onc3ccc(NCc4ccco4)c1c23 | 93.0 | 99.7 | 57.7* | 93.0 | 93.9 | 97.5
Cc1ccccc1NC(=O)COC(=O)c1ccc(C)c(S(=O)(=O)N2CCCCC2)c1 | . | . | 98.3 | . | . | .
COc1ccc(NC(=O)c2cn(-c3ccccc3)nc2-c2ccncc2)cc1 | 97.1 | 103.3 | 98.2 | 101.3 | 98.4 | 97.2
CCCOc1ccc(/C(O)=C2/C(=O)C(=O)N(c3cc(C)on3)C2c2ccc(C(=O)OC)cc2)cc1 (configuration not stated) | . | 85.1 | ? | 100.2 | 103.3 | 102.6
CC(=O)c1cccc(NC(=O)c2ccc3c(c2)CCCC3)c1 | 98.0 | 100.6 | 110.7 | 98.7 | 102.8 | 100.4
Cc1ccc(OCC(=O)NC2CCCC(C)C2C)c([N+](=O)[O-])n1 (configuration not stated) | 88.8 | 94.6 | 112.0 | 94.5 | 93.9 | 93.3
Cc1cc2ccccc2n1CCNC(=O)c1ccccc1 | 96.9 | 105.0 | ? | 105.3 | 101.6 | 98.2
Cc1cc(SCC(=O)Nc2ccc3[nH]c(=O)[nH]c3c2)nc2ccccc12 | 94.2 | 90.8 | 75.8* | 96.5 | 97.6 | 101.4
C=C(C)C1CC=C(C)/C(=N/NC(=O)CNc2ccc(OCC)cc2)C1 (configuration not stated) | ? | 104.1 | 105.9 | ? | 59.3 | 206.8*[may fluoresce violet]
C=CCNC(=S)N/N=C(\C)c1cccc(OC)c1 | 100.1 | 123.1 | 88.2 | 94.1 | 106.4 | 216.8*
O=S(=O)(Nc1ccc(Br)cc1)c1cccc2nonc12 | 91.2 | 152.3* | 108.7 | 115.6 | 79.6 | 94.7
CC(NC(=O)/C(C#N)=C/c1ccc([N+](=O)[O-])o1)c1ccccc1 (configuration not stated) | ? | 894.7*[may fluoresce violet] | 74.9 | 149.7 | 203.0 | +[may fluoresce violet]
CC(=O)C1=C(O)C(=O)N(Cc2ccccc2)C1c1ccc([N+](=O)[O-])cc1 (configuration not stated) | 96.0 | 99.9 | 91.6 | 102.7 | 101.0 | 107.0
SMILES | CIT2-GFP yeast | LAP4 TOR yeast | Pemphigus Ab inh | AGP1-GFP MLPCN | RPL19A-GFP yeast | MEP2 TOR yeast
C/C(=N\NC(=O)c1nonc1N)c1cccs1 | 98.9 | 127.4 | 118.3 | 101.1 | 101.8 | 233.2*
COc1ccc(C2=CC3=C(Br)C(=O)C(C)(OC(=O)c4ccc(Cl)nc4)C(=O)C3=CO2)cc1 (configuration not stated) | ? | 58.8 | . | 6.0 | 20.9*[may fluoresce violet] | 84.3
COCCCN1C(=O)C2C(C(=O)Nc3cc(C)cc(C)c3)C3C=CC2(O3)C1C(=O)NC1CCCCC1 (configuration not stated) | 85.9 | 88.3 | 98.2 | 56.6 | 62.9 | 216.7*
CCOC(=O)c1c(N)c(C#N)c2n1CCCC2 | 106.7 | 104.4 | 84.5 | 109.8 | 102.7 | 101.0
CCCCOC(=O)c1ccc(N)cc1 | 82.0 | 93.0 | 113.8 | 88.2 | 99.2 | 96.1
Cc1cc(O)ccc1C1(c2ccc(O)cc2C)OC(=O)c2ccccc21 | 103.4 | 103.1 | 103.5 | 101.8 | 99.4 | 101.0
NC(=NC(=O)c1ccc(Cl)cc1)N1N=CCC1c1ccccc1 (configuration not stated) | 101.1 | 99.5 | -11.4* | 97.2 | 97.4 | 97.2
O=C(Nc1ccc2c(c1)OCO2)c1ccc([N+](=O)[O-])cc1[N+](=O)[O-] | ? | 98.7 | 111.5 | 22.7 | 65.2 | 220.4*[may fluoresce violet]
COC(=O)c1ccc(C2C(Oc3ccc(OC)cc3)C(=O)N2CCc2ccc(OC)c(OC)c2)cc1 (configuration not stated) | 101.8 | 94.8 | 72.5* | 100.1 | 98.1 | 79.4
CC1CN(c2cnn(C(C)C)c(=O)c2Cl)CC(C)O1 (configuration not stated) | 100.2 | 91.1 | 105.7 | 98.7 | 101.9 | 98.3
CCOc1ccc(N/C(SC)=C(/C#N)C(N)=O)cc1 | 103.1 | 106.2 | 99.7 | 108.3 | 105.8 | 105.1
CCOc1ccc(OCc2ccc(C(=O)OCc3ccccn3)o2)cc1 | 71.3 | 118.6 | 40.2* | 79.8 | 96.6 | 94.4
CC(=O)Nc1ccc(S(=O)(=O)N2CCN(C)CC2)cc1 | ? | 86.2 | 108.2 | 15.4 | 57.7 | 210.4*[may fluoresce violet]
Cc1ccc(NC(=O)c2cc(NC(=O)c3ccco3)ccc2N2CCOCC2)cc1 | 94.0 | 102.6 | 102.4 | 97.1 | 98.5 | 99.8
O=C(CN1C(=O)NC2(CCCC2)C1=O)OCc1cc(=O)n2cc(Br)ccc2n1 | 103.1 | 100.2 | 64.8* | 106.0 | 100.0 | 97.9
CN(C)c1ccc(Cl)c(NC(N)=S)c1 | . | . | 105.0 | . | . | .
N#Cc1c(-c2ccc(F)cc2)cc(-c2ccccc2)nc1SCC(=O)NCC(=O)O | 117.8 | 109.2 | 62.7* | 113.0 | 110.0 | 110.2
O=c1c(C=NCC2CCCO2)c(-c2ccccc2)[nH]n1-c1ccc([N+](=O)[O-])cc1 (configuration not stated) | ? | ? | 90.8 | ? | 34.9*[may fluoresce violet] | ?
O=[N+]([O-])c1cc([N+](=O)[O-])c2cccnc2c1Oc1ccccc1O | 86.9 | 149.6 | 113.9 | 94.3 | 87.5 | 88.6
CC(=O)NC1(C(F)(F)F)C(=O)Nc2c1c(=O)[nH]c(=O)n2CCc1ccccc1 (configuration not stated) | 82.8 | 97.8 | 117.4 | 28.7 | 51.0 | 176.0*
O=C(CSc1ccc(-c2ccc(F)cc2)nn1)N1CCN(c2ccccc2)CC1 | 110.0 | 92.6 | 84.2* | 108.7 | 105.3 | 102.5
CC1(C(=O)OCc2cc(=O)n3cc(Br)ccc3n2)CC1(Cl)Cl (configuration not stated) | 59.4 | 164.2* | 84.8 | 87.5 | 83.5 | 89.9
COc1ccc([C@@H]2[C@@H]3C(=O)N(C(C)(C)C)C(=O)[C@@H]3[C@]3(C)C(=O)N(c4cccc(Cl)c4)C(=O)N23)cc1 | 84.9 | 111.2 | 99.0 | 85.0 | 99.0 | 92.5
